ChEMBL document CHEMBL3988442, “University of Dundee, Small-Polar-MMV Screening Library” (2021)
In all, about 48,000 compounds went through this assay and about 13,000 (27%) showed an effect of 50% or more. This is one part of the list.

System: Wolbachia pipientis
Experiment: Anti-Wolbachia Cell-Based Screen
Format: functional
Design: scale not given: in the data most compounds retested in dose-response had high values
Conditions: 5 µM

Point of comparison: `Cc1csc2ncc(-c3ccnc(N4CCCN(C)CC4)n3)c(=O)n12`, “Percent Effect” value 84.49%. Against it:
- Cc1nc(C(C)(C)NC(=O)Nc2ccncc2)no1 — lower, -5.529%
- CS(=O)(=O)NCC1CCCN(C(=O)Nc2ccccc2N2CCCC2)C1 (centres undefined) — higher, 96.01%
- CS(=O)(=O)NCC1CCCN(C(=O)Nc2ccccc2F)C1 (centres undefined) — higher, 119.4%
- CC(C)S(=O)(=O)NCC1CCCN(C(=O)c2ccc(F)cc2)C1 (centres undefined) — lower, -11.51%
- CS(=O)(=O)NCC1CCCN(C(=O)COCc2ccccc2)C1 (centres undefined) — lower, -4.256%
- CS(=O)(=O)NCC1CCCN(C(=O)Nc2cccc3ccccc23)C1 (centres undefined) — higher, 98.14%
- O=C(Nc1cccc2ccccc12)N1CCC(N2CCSCC2)CC1 — lower, -0.7759%
- CS(=O)(=O)NCC1CCCN(C(=O)c2ccc3c(c2)CCCC3)C1 (centres undefined) — lower, 4.156%
- CS(=O)(=O)NCC1CCCN(C(=O)COc2ccc(F)cc2)C1 (centres undefined) — lower, -1.733%
- O=C(CN1CCCC1)N1CCCC(CNS(=O)(=O)Cc2ccccc2)C1 (centres undefined) — lower, 16.47%
- CNS(=O)(=O)CCCN1CCCC1c1noc(C2CC2)n1 (centres undefined) — lower, -1.215%
- O=C(Nc1ccc(-c2csnn2)cc1)N1CCCC1 — lower, -14.17%
- CN(C)Cc1csc(-c2nccn2CCc2cccnc2)c1 — lower, -6.294%
- CCCC(Cn1cnc(-c2ccccc2)c1-c1cncn1CC)N(C)C (centres undefined) — lower, 8.465%
- CCCNC(=O)c1cc2c(nc1O)CCC(C)C2 (centres undefined) — lower, 4.186%
- Cc1ccc(C(=O)NCCCNS(C)(=O)=O)c(=O)[nH]1 — lower, 10.14%
- Cc1ccc(C(=O)NCCCS(C)(=O)=O)c(=O)[nH]1 — lower, 0.8619%
- Cc1ccc(C(=O)NCCS(C)(=O)=O)c(=O)[nH]1 — lower, -10.31%
- Cc1ccc(C(=O)NCCNS(C)(=O)=O)c(=O)[nH]1 — lower, 2.203%
- Cc1ccc(C(=O)NC2CCN(S(C)(=O)=O)CC2)c(=O)[nH]1 — higher, 87.03%
- Cc1ccc(C(=O)NC2CCCN(S(C)(=O)=O)C2)c(=O)[nH]1 (centres undefined) — higher, 107.3%
- CN(Cc1ccco1)Cc1ccccc1CNC(=O)c1csnn1 — lower, -8.686%
- NC(=O)NC(=O)CCN1CCN(CC2CC2)c2ccccc21 — lower, -1.129%
- OC[C@H]1CN(Cc2c(Cl)cncc2Cl)C[C@H]1CN1CCOCC1 — lower, 11.24%
- Cn1cccc1C(=O)NCc1cn2c(n1)CN(CC1CCOC1)CC2 (centres undefined) — lower, -25.14%
- Cn1cc(-c2ncc3c(c2C(=O)O)CCN(CC2CCOC2)C3)cn1 (centres undefined) — higher, 111.7%
- Cn1cc(-c2ncc3c(c2C(=O)O)CCN(CC2CC2)C3)cn1.O=C(O)C(F)(F)F.O=C(O)C(F)(F)F — higher, 86.35%
- CN1CCn2c(-c3cnn(C)c3)cnc2C12CCN(CC1CC1)CC2.O=C(O)C(F)(F)F.O=C(O)C(F)(F)F.O=C(O)C(F)(F)F — lower, -10.48%
- CN(C)C(C(=O)N1CCN(CCn2cccc2)CC1)c1ccc(F)cc1 (centres undefined) — lower, -11.45%
- COc1cccc(CN2CCC3(CCN(c4ncc(C)cn4)C3)C2=O)c1 (centres undefined) — lower, -10.16%
- Cc1cnc(N2CCC3(C2)C(=O)N(C)CCN3Cc2cccnc2)nc1.O=C(O)C(F)(F)F.O=C(O)C(F)(F)F (centres undefined) — lower, 1.691%
- O=C(O)C(F)(F)F.O=C(O)C(F)(F)F.O=C1N(Cc2cccnc2)CCC12CCCN(c1ncccn1)C2 (centres undefined) — higher, 94.5%
- O=C1N(Cc2ccc(F)c(F)c2)CCCC12CCN(C1CCCC1)C2 (centres undefined) — lower, 7.69%
- COc1cc(N2CCC3(CCN(Cc4cccnc4)C3=O)C2)ncn1 (centres undefined) — higher, 116%
- O=C(O)C(F)(F)F.O=C1N(Cc2ccncc2)CCC12CCCN(c1ncc(F)cn1)C2 (centres undefined) — higher, 97.96%
- O=C(O)C(F)(F)F.O=C([C@H]1CCCO1)N1CCCC2(CCN(Cc3ccncc3)C2=O)C1 (some centres undefined) — lower, 14.29%
- CN1CCN(Cc2cccnc2)C2(CCN(c3ncccn3)C2)C1=O.O=C(O)C(F)(F)F.O=C(O)C(F)(F)F (centres undefined) — lower, -6.592%
- COc1cc(N2CCCC3(CCN(c4cncnc4)C3=O)C2)ncn1 (centres undefined) — lower, -10.96%
- O=C1N(Cc2cccc(F)c2)CCC12CCCN(c1ncc(F)cn1)C2 (centres undefined) — higher, 102%
- CC(C)(C)[S+]([O-])CCNC(=O)c1csc(NC2CC2)n1 (centres undefined) — lower, 7.627%
- CSCC(C)(O)CNc1ncccc1C(F)(F)F (centres undefined) — lower, 8.156%
- COc1ccccc1C(=O)N1CCN(C(=O)CCCc2cn[nH]c2)CC1 — lower, 9.231%
- COC(=O)CNc1cc(C(=O)NCC(F)(F)F)cc(F)c1C — lower, 5.099%
- O=C(c1ccccn1)N1C[C@@H]2OCC(=O)N(CC3CCCCC3)[C@@H]2C1 — lower, 1.178%
- OC1CCN(Cc2cc3c(cc2Br)OCCO3)CC1 — lower, 23.9%
- Cc1ccc(NC(=O)N2CCCN(C(N)=O)CC2)s1 — lower, -6.622%
- O=S1(=O)CCC(c2nnc(-c3cnc4onc(C5CCCC5)c4c3)o2)C1 (centres undefined) — lower, -3.167%
- O=C1O[C@@H]2CN(c3ccccn3)C[C@@H]2N1CCCc1ccc(F)cc1 — lower, 2.286%
- COCc1nc2cc(NCc3scnc3C)ccc2o1 — lower, 5.426%
- CN1CCN(Cc2cccnc2)C2(CCN(c3ncc(F)cn3)C2)C1=O.O=C(O)C(F)(F)F.O=C(O)C(F)(F)F (centres undefined) — lower, -9.065%
- O=C(O)C(F)(F)F.O=C1N(Cc2cccnc2)CCC12CCCN(c1ncc(F)cn1)C2 (centres undefined) — higher, 109.4%
- Cc1csc2ncc(-c3ccnc(N4CCC[C@H](C(N)=O)C4)n3)c(=O)n12 — higher, 107.6%
- Cc1ccc(-c2csc3c(=O)[nH]c(N4CCCC(C(N)=O)C4)nc23)cc1 (centres undefined) — lower, 13.87%
- Cc1noc(-c2ccc(N3CCCC(C(N)=O)C3)nc2)n1 (centres undefined) — lower, -1.352%
- Cc1ccc(-c2ccnc(N3CCC4(CC3)CNC(=O)C4)n2)c(C)n1 — lower, -12.24%
- Cc1csc2ncc(-c3ccnc(N4CCN(C)CC4)n3)c(=O)n12 — lower, 4.781%
- Cc1csc2ncc(-c3ccnc(N4CCCC4)n3)c(=O)n12 — higher, 95.07%
- C=C(C)COc1cccc(C(=O)N2CCC(O)(c3ccccc3)CC2)c1 — lower, -7.065%
- CNS(=O)(=O)CC(=O)NC(C)Cc1ccc(-c2ccccc2)cc1 (centres undefined) — lower, -4.402%
- Nc1ccnc(N2CCC(Cc3ccccc3Cl)(C(=O)O)CC2)n1 — lower, 5.255%
- CC(O)CN1CCc2onc(C(c3ccccc3)c3ccccc3)c2C1 (centres undefined) — lower, -15.19%
- COCCNS(=O)(=O)c1cccc2c1CN(C(=O)c1cc(C)on1)CC2 — lower, -0.4963%
- Cc1nc(CN2CCc3cc(C(=O)O)c(N(C)C)nc3CC2)cs1.O=C(O)C(F)(F)F.O=C(O)C(F)(F)F — higher, 99.11%
- CCOc1ncnc2c1CCN(Cc1csc(C)n1)CC2.O=C(O)C(F)(F)F — lower, 7.701%
- Cc1nc(CN2CCc3ncnc(C4CC4)c3CC2)cs1.O=C(O)C(F)(F)F — lower, -1.319%
- Cc1cccc(CN2CCc3cc(C(=O)O)c(N(C)C)nc3CC2)n1.O=C(O)C(F)(F)F.O=C(O)C(F)(F)F — higher, 105.7%
- CCCSCC(=O)NS(=O)(=O)c1ccc2c(c1)OCCO2 — lower, -7.969%
- COc1ccc(Cc2nnc(SC)o2)cc1OC — lower, -1.582%
- COCCN(Cc1ccc(F)cc1Cl)C(=O)c1cc[n+]([O-])cc1 — lower, -5.927%
- c1ccc(-c2cc(CN3C[C@@H]4CC[C@H](C3)N(CC3CC3)C4)on2)cc1 — lower, 2.507%
- O=C(Nc1ccccc1Oc1cccc(F)c1)NC1CCS(=O)(=O)C1 (centres undefined) — lower, 9.337%
- CN(Cc1nc(Cc2ccccc2F)no1)CC1Cc2ccccc2O1 (centres undefined) — lower, 1.647%
- Cc1noc(C2CCC3(CCN(C(=O)c4cc(C5CC5)on4)CC3)O2)n1 (centres undefined) — higher, 104.1%
- Cc1noc(C2CCC3(CCN(C(=O)c4ccncn4)CC3)O2)n1 (centres undefined) — higher, 97.14%
- Cc1noc(C2CCC3(CCN(C(=O)c4c(C)noc4C)CC3)O2)n1 (centres undefined) — lower, -1.941%
- O=C(c1cc(C2CC2)on1)N1CC[C@]2(C[C@H](Oc3cccnc3)CO2)C1 — lower, -8.078%
- CC1N(CC2CC2)C(=O)COC12CCN(C(=O)c1cnccn1)CC2 (centres undefined) — lower, -1.759%
- C[C@H]1C[C@H]2CN(C(=O)c3ccncn3)CC[C@H]2O1 — lower, 2.98%
- C[C@H]1C[C@@H]2CCN(C(=O)c3ccncn3)C[C@H]2O1 — lower, 15.39%
- Cc1noc(C2CCC3(CCN(C(=O)c4cnccn4)CC3)O2)n1 (centres undefined) — higher, 108.3%
- Cc1noc(C2CCN(C(=O)c3cc(Cl)c(Cl)n3C)CC2)n1 — lower, -8.55%
- Cc1noc(C2CCC3(CCN(C(=O)c4ncccn4)CC3)O2)n1 (centres undefined) — higher, 110.9%
- Cc1ccc(F)c(S(=O)(=O)NCc2cccc(N3CCOC3=O)c2)c1 — lower, -1.653%
- COc1ccc(C(=O)NCc2cc(N3CCOCC3)ncn2)o1 — lower, -2.324%
- COCC(=O)N1CCC2(CC1)CN(c1ncccn1)CCO2 — lower, -1.945%
- Cc1nn(C)c(Cl)c1C1CCCN1c1ncnc2sccc12 (centres undefined) — lower, -14.86%
- CC1CCN(C(CNC(=O)Cn2cccn2)c2cccs2)CC1 (centres undefined) — lower, -3.451%
- O=C(O)C(F)(F)F.O=C(c1ccccn1)N1CCOC2(COCCN(Cc3cc[nH]n3)C2)C1 (centres undefined) — lower, -2.383%
- O=C(O)C(F)(F)F.O=C(c1ccoc1)N1CCOC2(COCCN(CC3CC3)C2)C1 (centres undefined) — higher, 89.02%
- O=C(O)C(F)(F)F.O=C(c1ccoc1)N1CCOC2(COCCN(c3ncccn3)C2)C1 (centres undefined) — lower, 21.15%
- CC(C)N1CCOCC2(CCCN(C(=O)c3cncn3C)C2)C1.O=C(O)C(F)(F)F (centres undefined) — lower, -5.769%
- Cn1ccc(C(=O)N2CCOC3(COCCN(CC4CC4)C3)C2)n1.O=C(O)C(F)(F)F (centres undefined) — higher, 108.5%
- Fc1cccc(CN2CCOC3(COCCN(CC4CC4)C3)C2)c1.O=C(O)C(F)(F)F.O=C(O)C(F)(F)F (centres undefined) — higher, 100.6%
- Cn1cncc1C(=O)N1CCOC2(COCCN(CC3CC3)C2)C1.O=C(O)C(F)(F)F (centres undefined) — higher, 104.1%
- O=C(O)C(F)(F)F.O=C(O)C(F)(F)F.O=C(O)C(F)(F)F.c1cc(CN2CCOCC3(C2)CN(Cc2nccs2)CCO3)ccn1 (centres undefined) — lower, -17.66%
- O=C(O)C(F)(F)F.O=C(O)C(F)(F)F.O=C(O)C(F)(F)F.c1coc(CN2CCOC3(COCCN(Cc4ccncc4)C3)C2)c1 (centres undefined) — lower, -11.91%
- Cn1ccc(C(=O)N2C[C@@H]3CN(CC4CC4)CCO[C@@H]3C2)n1.O=C(O)C(F)(F)F — lower, -13.66%
- O=C(O)C(F)(F)F.O=C(O)C(F)(F)F.c1cnc(N2CCCC3(CN(CC4CCOCC4)CCO3)C2)cn1 (centres undefined) — lower, -4.594%
